According to PubChem BioAssay AID1159580 (chemical genetic matrix, 2015):
“And” between values parts separate entries of the source, which are not always exact repeats. Equal values may be shown once. Screen size: about 5,500 compounds; about 2,000 (36%) were called active. Another 18% or so got no clear call; they are omitted. No stated cut-off is given here; in the data, active means normalized growth mostly below about 0.91 (no sharp cut-off); inconclusive means no clear call, values can overlap the other calls; inactive means mostly above about 0.92. The list shows a part of the results.

Experiment: chemical genetic growth profiling, strain panel (AID 1159580);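 further: tested at 20 µM; growth read once vehicle control cultures reached saturation at 30 °C; 1 = growth at the plate median or of vehicle wells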
Details: S. cerevisiae deletion strains, growth OD

Measured: normalized growth

C[C@]12CCC3C(CC[C@]4(O)C[C@@H](O)CC[C@]34C=O)[C@@]1(O)CCC2C1=CC(=O)OC1 (stereo not given in full)
inactive: locus YAL021C, strain ccr4, stronger effect = lower value 0.92 | locus YAL026C, strain drs2, stronger effect = lower value 0.983 | locus YAL030W, strain snc1, stronger effect = lower value 0.975 | locus YBL061C, strain skt5, stronger effect = lower value 0.979 | locus YBR009C, strain hhf1, stronger effect = lower value 0.967 | locus YBR021W, strain FUR4, stronger effect = lower value 1 | locus YBR023C, strain chs3, stronger effect = lower value 0.98 | locus YBR171W, strain sec66, stronger effect = lower value 0.986 | locus YBR229C, strain ROT2, stronger effect = lower value 0.94 | locus YBR231C, strain swc5, stronger effect = lower value 0.995 | locus YBR279W, strain paf1, stronger effect = lower value 0.986 | locus YCL011C, strain gbp2, stronger effect = lower value 0.943 | locus YCL016C, strain dcc1, stronger effect = lower value 0.958 | locus YCL029C, strain bik1, stronger effect = lower value 0.962 | locus YCL069W, strain vba3, stronger effect = lower value 0.981 | locus YCR088W, strain abp1, stronger effect = lower value 0.988 | locus YDL005C, strain med2, stronger effect = lower value 0.969 | locus YDL035C, strain GPR1, stronger effect = lower value 0.964 | locus YDL040C, strain nat1, stronger effect = lower value 0.992 | locus YDL074C, strain BRE1, stronger effect = lower value 1.01 | locus YDL101C, strain DUN1, stronger effect = lower value 0.987 | locus YDL185W, strain tfp1, stronger effect = lower value 0.962 | locus YDL192W, strain arf1, stronger effect = lower value 0.976 | locus YDR001C, strain nth1, stronger effect = lower value 0.967 | locus YDR069C, strain doa4, stronger effect = lower value 0.986 | locus YDR101C, strain arx1, stronger effect = lower value 0.97 | locus YDR137W, strain rgp1, stronger effect = lower value 0.971 | locus YDR159W, strain sac3, stronger effect = lower value 1.05 | locus YDR162C, strain NBP2, stronger effect = lower value 0.975 | locus YDR195W, strain ref2 1.01 | locus YDR297W, strain sur2, stronger effect = lower value 0.994 | locus YDR318W, strain mcm21, stronger effect = lower value 0.98 | locus YDR334W, strain swr1, stronger effect = lower value 0.978 | locus YDR335W, strain msn5, stronger effect = lower value 0.989 | locus YDR388W, stronger effect = lower value 0.982 | locus YDR392W, strain spt3, stronger effect = lower value 0.889 | locus YDR502C, strain sam2, stronger effect = lower value 0.99 | locus YEL003W, strain gim4, stronger effect = lower value 0.991 | locus YEL037C, strain rad23, stronger effect = lower value 0.979 | locus YEL061C, strain CIN8 (second series), stronger effect = lower value 0.984 | locus YEL061C, strain CIN8, stronger effect = lower value 0.986 | locus YER016W, strain bim1, stronger effect = lower value 0.991 | locus YER110C, stronger effect = lower value 0.98 | locus YER111C, strain swi4, stronger effect = lower value 1.02 | locus YER155C, strain BEM2 (second series), stronger effect = lower value 1.06 | locus YER155C, strain BEM2, stronger effect = lower value 0.994 | locus YER167W, strain BCK2, stronger effect = lower value 0.984 | locus YFR010W, strain ubp6, stronger effect = lower value 0.982 | locus YGL078C, strain dbp3, stronger effect = lower value 0.996 | locus YGL086W, strain mad1, stronger effect = lower value 0.992 | locus YGL167C, strain pmr1, stronger effect = lower value 0.965 | locus YGL173C, strain kem1, stronger effect = lower value 0.994 | locus YGL227W, strain vid30, stronger effect = lower value 0.998 | locus YGL240W, strain doc1, stronger effect = lower value 1.03 | locus YGL248W, strain PDE1, stronger effect = lower value 1 | locus YGL253W, strain hxk2, stronger effect = lower value 0.985 | locus YGR135W, strain pre9, stronger effect = lower value 0.975 | locus YGR229C, strain SMI1, stronger effect = lower value 0.991 | locus YGR252W, strain gcn5, stronger effect = lower value 0.988 | locus YHR013C, strain ard1, stronger effect = lower value 0.953 | locus YHR027C, strain rpn1, stronger effect = lower value 0.973 | locus YHR030C, strain SLT2, stronger effect = lower value 0.991 and 0.995 | locus YHR079C, strain IRE1 (second series), stronger effect = lower value 0.98 | locus YHR079C, strain IRE1, stronger effect = lower value 0.988 | locus YHR094C, strain hxt1, stronger effect = lower value 0.976 | locus YHR129C, strain ARP1, stronger effect = lower value 0.989 | locus YHR142W, strain chs7, stronger effect = lower value 0.971 | locus YHR200W, strain rpn10, stronger effect = lower value 0.964 | locus YIL066C, strain RNR3, stronger effect = lower value 0.95 | locus YIL073C, strain SPO22, stronger effect = lower value 0.958 | locus YIL125W, strain kgd1, stronger effect = lower value 0.969 | locus YIR030C, strain dcg1, stronger effect = lower value 0.975 | locus YJL092W, strain hpr5, stronger effect = lower value 0.97 | locus YJL095W, strain BCK1 (second series), stronger effect = lower value 0.98 | locus YJL095W, strain BCK1, stronger effect = lower value 1.05 and 1.01 | locus YJL115W, strain asf1, stronger effect = lower value 0.968 | locus YJL129C, strain trk1, stronger effect = lower value 0.999 | locus YJL134W, strain LCB3, stronger effect = lower value 0.98 | locus YJL154C, strain vps35, stronger effect = lower value 0.984 | locus YJL164C, strain tpk1, stronger effect = lower value 0.933 | locus YJL166W, strain qcr8, stronger effect = lower value 1 | locus YJL168C, strain set2, stronger effect = lower value 0.982 | locus YJL187C, strain SWE1 (second series), stronger effect = lower value 1.01 | locus YJR043C, strain POL32, stronger effect = lower value 0.964
active: locus YER015W, strain faa2, stronger effect = lower value 0.922
